The nature of assay [1]: qHTS assay to test for compound auto fluorescence at 535 nm (green) in HEK293 cells (AID 720680). Background: In qHTS, concentration-response curves come from the screen itself.
Assay [2] is described as follows: qHTS assay to test for compound auto fluorescence at 460 nm (blue) in HEK293 cell free culture (AID 720681). Summed up: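 Compounds were added to cell-free DMEM with 10% FBS and fluorescence read directly. The blue channel used 405 nm excitation and 460 nm emission, with triamterene as the reference fluorophore.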
Assay [3] is described as follows: qHTS assay to test for compound auto fluorescence at 535 nm (green) in HEK293 cell free culture (AID 720682). Summed up: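 Read-out: 485/535 nm fluorescence intensity, calibrated against fluorescein. Medium only (DMEM + 10% FBS, no cells); test compound or DMSO vehicle added by pintool before plate reading.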
The nature of assay [4]: qHTS assay to test for compound auto fluorescence at 590 nm (red) in HEK293 cell free culture (AID 720683). Summed up: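 Cell-free wells of DMEM with 10% FBS received compound, and intrinsic fluorescence was read at excitation/emission 540/590 nm. Values expressed as equivalence to Rose Bengal sodium.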
Assay [5] is described as follows: qHTS assay to test for compound auto fluorescence at 590 nm (red) in HepG2 cell free culture (AID 720684). In outline:
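Compounds are added to culture medium (MEM, 10% FBS) lacking cells, then fluorescence is read at excitation 540 nm, emission 590 nm, with Rose Bengal sodium as the equivalency standard.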

Assay [6] in a line: qHTS assay to test for compound auto fluorescence at 460 nm (blue) in HepG2 cell free culture (AID 720685). In outline: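 Compound (23 nL) or DMSO pinned into cell-free MEM with 10% FBS; blue fluorescence read at 405/460 nm excitation/emission, expressed as auto-fluorescence equivalency to triamterene.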
Assay [7] can be described thus: qHTS assay to test for compound auto fluorescence at 535 nm (green) in HepG2 cell free culture (AID 720686).
Assay [8] is described as follows: qHTS assay to test for compound auto fluorescence at 460 nm (blue) in HepG2 cells (AID 720687). In outline: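 HepG2 cells in MEM with 10% FBS, attached overnight at 37 C, were exposed to compound or DMSO for 1 hr at 37 C, 5% CO2. Blue fluorescence was read at 405/460 nm, with triamterene as reference fluorophore.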
Assay [9] addresses Glucocorticoid receptor (Homo sapiens) (UniProt P04150). In words: qHTS assay to identify small molecule agonists of the glucocorticoid receptor (GR) signaling pathway (AID 720691; active = well fitted activation curve with a large enough effect in the signal ratio in the repeat runs, not every such curve was filed as active; inconclusive = weak or mixed curves, or effect the other way; inactive = no such curve, though single readings can be large or run the other way; the % refers to the signal ratio; also: potency is read from the fitted curve at half-maximal effect). The conditions noted are these: GR-bla HeLa, beta-lactamase reporter ratio, 18 h; activation: at 62.4 µM (top of the series). In outline: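 Beta-lactamase reporter activity, read as fluorescence intensity, was measured in GR-bla HeLa cells exposed to compounds for 18 h at 37 C and then loaded with LiveBLAzer B/G FRET substrate for 2 h at room temperature.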

Assay [10] in a line: qHTS assay to identify small molecule antagonists of the glucocorticoid receptor (GR) signaling pathway - cell viability counter screen (AID 720693). Also: nearly all actives have a fitted effect of over 55% in size. Also: potency is read from the fitted curve at half-maximal effect.
Assay [11] in a line: qHTS assay for identifying genotoxic compounds that show differential cytotoxicity against isogenic chicken DT40 cell lines with known DNA damage response pathways - wild type cell line (AID 743012). Also: nearly all actives have a fitted effect of over 60% in size. Also: potency is read from the fitted curve at half-maximal effect. In outline: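 Quantitative HTS on parental DT40 cells: 40 h compound treatment at 37 C/5% CO2, with viability then determined by CellTiter-Glo luminescence. Values serve as the DNA repair-proficient reference for differential cytotoxicity.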

The nature of assay [12]: qHTS assay for identifying genotoxic compounds that show differential cytotoxicity against isogenic chicken DT40 cell lines with known DNA damage response pathways - Rev3 mutant cell line (AID 743014). Also: nearly all actives have a fitted effect of over 55% in size. Also: potency is read from the fitted curve at half-maximal effect.
The nature of assay [13]: qHTS assay for identifying genotoxic compounds that show differential cytotoxicity against isogenic chicken DT40 cell lines with known DNA damage response pathways - Rad54/Ku70 mutant cell line (AID 743015). Also: nearly all actives have a fitted effect of over 60% in size. Also: potency is read from the fitted curve at half-maximal effect.
The nature of assay [14]: qHTS assay to identify small molecule antagonists of the androgen receptor (AR) signaling pathway - cell viability counter screen (AID 743033; also: nearly all actives have a fitted effect of over 45% in size; also: potency is read from the fitted curve at half-maximal effect).
For assay [15], the target named is Androgen receptor (Homo sapiens) (UniProt P10275). In words: qHTS assay to identify small molecule antagonists of the androgen receptor (AR) signaling pathway (AID 743035; active = well fitted inhibition curve with a large enough effect in the signal ratio in the repeat runs, not every such curve was filed as active; inconclusive = weak or mixed curves, or effect the other way; inactive = no such curve, though single readings can be large or run the other way; the % refers to the signal ratio; also: potency is read from the fitted curve at half-maximal effect). Summed up:
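Cell line: GeneBLAzer AR-UAS-bla GripTite (HEK293). Stimulus: R1881 added after compound. Exposure: 16 h, 37C, 5% CO2. Readout: LiveBLAzer B/G FRET fluorescence after 2 h at room temperature.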

Assay [16] has the same target. In words: qHTS assay to identify small molecule agonists of the androgen receptor (AR) signaling pathway using the MDA cell line (AID 743040; also: nearly all actives have a fitted effect of over 20% in size). Summed up:
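Human breast carcinoma MDA-kb2 reporter cells (MMTV-luc, AR/GR elements) were treated for 16 h at 37C in 0% CO2 following a 5 h settling period. Signal was quantified by ONE-Glo luminescence.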

Assay [17] in a line: qHTS assay to identify small molecule antagonists of the androgen receptor (AR) signaling pathway using the MDA cell line - cell viability counter screen (AID 743041; also: nearly all actives have a fitted effect of over 45% in size). In outline: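 Same-well cytotoxicity was assessed by CellTiter-Fluor in MDA-kb2 AR-luc cells after 16 h of compound treatment under R1881 agonism.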
In assay [18] the target is Androgen receptor (Homo sapiens) (UniProt P10275). Briefly: qHTS assay to identify small molecule antagonists of the androgen receptor (AR) signaling pathway using the MDA cell line (AID 743042; also: nearly all actives have a fitted effect of over 55% in size; also: potency is read from the fitted curve at half-maximal effect). In outline:
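MDA-kb2 breast carcinoma cells carrying MMTV-luciferase (AR/GR responsive) were co-treated with compounds and the agonist R1881 for 16 h at 37C. Inhibition read as ONE-Glo luminescence; CellTiter-Fluor fluorescence measured in parallel for cytotoxicity.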

For assay [19] the target is unchanged. Briefly: qHTS assay to identify small molecule agonists of the androgen receptor (AR) signaling pathway (AID 743036; active = well fitted activation curve with a large enough effect in the signal ratio in the repeat runs, with a control signal flat, not every such curve was filed as active; inconclusive = weak or mixed curves, or effect the other way; inactive = no such curve, though single readings can be large or run the other way; the % refers to the signal ratio). Summed up:
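HEK293 cells stably carrying a UAS-driven beta-lactamase reporter (GeneBLAzer AR-UAS-bla-GripTite) were plated at 2,000 cells/well, rested 4 h at 37C, then exposed to compounds in DMSO for 16 h. LiveBLAzer B/G FRET substrate was added for 2 h at room temperature; fluorescence read.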

Assay [20] has as its target Glucocorticoid receptor (Homo sapiens) (UniProt P04150). Briefly: qHTS assay to identify small molecule antagonists of the glucocorticoid receptor (GR) signaling pathway (AID 720692; active = well fitted inhibition curve with a large enough effect in the signal ratio in the repeat runs, not every such curve was filed as active; inconclusive = weak or mixed curves, or effect the other way; inactive = no such curve, though single readings can be large or run the other way; the % refers to the signal ratio). In outline: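 Fluorescence from cleaved LiveBLAzer B/G FRET substrate reports GRE-driven beta-lactamase in HeLa cells; compounds are tested against 5 nM dexamethasone (final) over 18 h at 37 C, substrate incubation 2 h at room temperature.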

Calls of active or inactive are those of the source. Unless noted, calls follow the shape of the dose curve; as a rule, active = well fitted curve in the direction sought with a large enough effect in the repeat runs; inconclusive = weak or mixed curves; inactive = no such curve, though single readings can be large; an effect the other way counts as inactive or inconclusive.

Sequence of Androgen receptor (Homo sapiens) (P10275 whole entry, looked up): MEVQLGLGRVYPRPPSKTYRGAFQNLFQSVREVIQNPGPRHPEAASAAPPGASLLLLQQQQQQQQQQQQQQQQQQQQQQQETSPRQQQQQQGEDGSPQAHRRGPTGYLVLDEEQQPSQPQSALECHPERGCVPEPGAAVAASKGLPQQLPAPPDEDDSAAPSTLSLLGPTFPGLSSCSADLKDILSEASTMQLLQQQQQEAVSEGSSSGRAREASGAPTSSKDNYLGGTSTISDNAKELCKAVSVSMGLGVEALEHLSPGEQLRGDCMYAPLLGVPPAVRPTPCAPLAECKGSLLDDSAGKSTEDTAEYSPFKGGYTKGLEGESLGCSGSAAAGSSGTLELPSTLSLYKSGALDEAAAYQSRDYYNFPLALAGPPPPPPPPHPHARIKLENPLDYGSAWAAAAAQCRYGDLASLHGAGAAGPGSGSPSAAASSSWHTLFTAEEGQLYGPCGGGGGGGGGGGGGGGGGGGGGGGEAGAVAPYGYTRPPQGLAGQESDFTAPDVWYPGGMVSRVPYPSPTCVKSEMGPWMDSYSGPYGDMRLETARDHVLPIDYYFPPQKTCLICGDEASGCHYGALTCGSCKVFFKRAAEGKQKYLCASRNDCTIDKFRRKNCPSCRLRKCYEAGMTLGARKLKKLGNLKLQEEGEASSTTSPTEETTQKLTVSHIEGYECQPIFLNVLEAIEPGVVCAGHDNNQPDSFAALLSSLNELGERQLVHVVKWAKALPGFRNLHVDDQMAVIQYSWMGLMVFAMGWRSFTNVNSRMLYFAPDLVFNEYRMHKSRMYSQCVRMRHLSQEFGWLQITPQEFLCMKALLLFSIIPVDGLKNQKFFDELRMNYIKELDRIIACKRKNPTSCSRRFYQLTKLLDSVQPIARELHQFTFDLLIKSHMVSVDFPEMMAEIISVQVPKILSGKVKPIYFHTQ
Sequence of Glucocorticoid receptor (Homo sapiens) (P04150 whole entry, looked up): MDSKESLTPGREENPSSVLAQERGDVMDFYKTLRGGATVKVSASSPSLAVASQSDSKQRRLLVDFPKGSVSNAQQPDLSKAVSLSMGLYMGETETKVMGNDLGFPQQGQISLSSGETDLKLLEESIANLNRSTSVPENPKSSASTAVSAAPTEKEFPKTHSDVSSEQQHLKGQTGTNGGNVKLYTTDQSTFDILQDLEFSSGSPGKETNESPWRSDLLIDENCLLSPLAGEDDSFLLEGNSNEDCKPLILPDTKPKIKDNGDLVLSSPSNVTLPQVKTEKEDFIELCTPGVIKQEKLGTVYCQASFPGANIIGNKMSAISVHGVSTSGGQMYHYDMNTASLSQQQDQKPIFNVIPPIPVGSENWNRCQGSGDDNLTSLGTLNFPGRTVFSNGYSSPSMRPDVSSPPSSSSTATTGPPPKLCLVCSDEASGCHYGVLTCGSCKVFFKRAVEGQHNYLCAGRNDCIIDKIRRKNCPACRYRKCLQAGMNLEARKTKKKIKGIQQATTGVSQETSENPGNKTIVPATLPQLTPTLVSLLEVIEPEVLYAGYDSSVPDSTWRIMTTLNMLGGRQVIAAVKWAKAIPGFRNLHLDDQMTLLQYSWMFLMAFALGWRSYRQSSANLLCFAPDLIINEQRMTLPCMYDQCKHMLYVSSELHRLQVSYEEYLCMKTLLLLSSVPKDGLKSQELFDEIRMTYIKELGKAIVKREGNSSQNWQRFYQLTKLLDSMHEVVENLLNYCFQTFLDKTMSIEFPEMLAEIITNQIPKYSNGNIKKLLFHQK

In the case of `O=C(O)CCC/C=C\C[C@@H]1[C@@H](/C=C/[C@@H](O)COc2cccc(C(F)(F)F)c2)[C@H](O)C[C@@H]1O`, the Potency entry in assay [1], in assay [2], in assay [3], in assay [4], in assay [5] and in [7] was “inactive” each time. For the same molecule, the Potency entry in assay [9], in assay [10], in [11], in assay [12], in assay [13] and in assay [14] was “inactive” throughout. Also, the Potency entry in [15], in assay [16], in assay [17] and in [18] was “inactive” in each case. Also, the call in assay [6] and in [8] was inactive.
On to `CCN(CC)CCC(=O)N1c2ccccc2Sc2ccc(Cl)cc21`, for which the Potency result in assay [1], in assay [2], in [3], in [4], in assay [5] and in assay [7] was “inactive” in each case. Also, the Potency result in [9], in assay [10] and in assay [14] was “inactive” in each case. Moreover, the molecule was called inactive in [6] and in assay [8]. Besides, the Potency was 8.41 µM (active) in assay [11], 10.6 µM (active) in [12] and 11.9 µM (active) in assay [13].
For the molecule `CCCCCCCCCCCCCC[n+]1ccc(C)cc1`, the Potency result in assay [1], in assay [2], in [3], in assay [4], in assay [5] and in [7] was “inactive” in each case. Besides, the Potency result in assay [9], in assay [19] and in assay [16] was “inactive” in each case. Further, the result in assay [6] and in assay [8] was inactive. Moreover, the Potency was 21.3 µM (active) in [10]; 0.188 µM (active) in assay [11]; 0.335 µM (active) in [12]; 0.266 µM (active) in [13]; 6.01 µM (active) in assay [14]; 9.52 µM (active) in [15]. Besides, in assay [18], the Potency is 5.96 µM (active).
In the case of `CCC[C@@]1(CCc2ccccc2)CC(O)=C([C@H](CC)c2cccc(NS(=O)(=O)c3ccc(C(F)(F)F)cn3)c2)C(=O)O1`, the Potency entry in assay [1], in assay [2], in [3], in [4], in assay [5] and in assay [7] was “inactive” throughout. Besides, the Potency result in assay [9], in assay [10], in [11], in [12], in assay [13] and in assay [14] was “inactive” in each case. For the same molecule, the Potency entry in assay [17] is “inactive”. Further, the call in assay [6] and in assay [8] was inactive.
With `CCCC(=O)O[C@]1(C(=O)COC(C)=O)CC[C@H]2[C@@H]3C[C@H](F)C4=CC(=O)C=C[C@]4(C)[C@@]3(F)[C@@H](O)C[C@@]21C`, the Potency entry in [1], in assay [2], in assay [3], in [4], in assay [5] and in [7] was “inactive” throughout. Also, the Potency entry in [10], in [14] and in [17] was “inactive” throughout. Moreover, the molecule was called inactive in assay [6] and in assay [8]. Besides, the Potency was 0.0043 µM [inconclusive] (active) in assay [9], 26.6 µM (active) in assay [11], 29.8 µM (active) in [12] and 29.8 µM (active) in assay [13].
In the case of `CCCOc1ccc2nc(NC(=O)OC)sc2c1`, the Potency result in [1], in [2], in assay [3], in [4], in assay [5] and in [7] was “inactive” throughout. Further, the Potency result in [9], in assay [10], in assay [14] and in assay [17] was “inactive” in each case. For the same molecule, the molecule was classed as inactive in [6] and in assay [8]. The values for the Potency in [11], in assay [12] and in assay [13] were 2.37 µM (active), 2.66 µM (active) and 3.35 µM (active), respectively.
Regarding `CO[C@@]1(NC(=O)C2SC(=C(C(N)=O)C(=O)O)S2)C(=O)N2C(C(=O)O)=C(CSc3nnnn3C)CS[C@@H]21` (stereo not given in full), the Potency result in assay [1], in assay [2], in assay [3], in assay [4], in assay [5] and in [7] was “inactive” in each case. Also, the Potency result in [9], in assay [20], in [11], in assay [12], in assay [13] and in assay [14] was “inactive” each time. In addition, the Potency entry in assay [17] is “inactive”. The result in assay [6] and in assay [8] was inactive.
